Assay results: PubChem BioAssay (NCATS)
This is one part of the list. The source made the active and inactive calls. Calls come from the whole dose curve; as a rule, active = well fitted inhibition curve with a large enough effect; inconclusive = small, poorly fitted or top-dose-only effect, or another doubt; inactive = no such curve, though single readings can be large or run the other way.

Biological target: Vitamin D3 receptor (Homo sapiens) (UniProt P11473)
Test: qHTS for Inhibitors of the vitamin D receptor (VDR): Hit Validation using a Fluorescein Assay (AID 602200)
Conditions: VDR-coactivator binding, fluorescein fluorescence polarization
Text: The vitamin D receptor (VDR) is a ligand-activated transcription factor and is partially responsible for the regulation of the endocrine system. This includes the transcriptional regulation of genes involved in the production of the parathyroid hormone (PTH) and the regulation of the blood calcium level. High levels of PHT can cause hypercalcemia in the case of primary and tertiary hyperparathyroidism. The VDR-mediated gene regulation, activated by its ligand 1,25-dihydroxyvitamin D3 (1,25-(OH)2D3), is governed by the recruitment of coactivators. Our hypothesis is that small molecules, with the ability to inhibit the interaction between VDR and certain coactivators, are able to selectively modulate VDR-mediated transcription. Our long term objective is the application these VDR-coactivator inhibitors to study the role of VDR-coactivator binding for specific VDR regulated genes. Ultimately, these molecules can be developed into new treatments for hypercalcemic hyperparathyroidism. No small molecule or non-peptide inhibitors are known for the VDR-coactivator interaction.
In a collaboration between the University of Wisconsin, Milwaukee and the NIH Chemical Genomics Center (NCGC) a HTS-compatible enzymatic assay was developed. The assay uses fluorescence polarization as its read-out to measure the inhibition between VDR and coregulator peptide SRC2-3 exerted by small molecules. This assay was used to screen the NIH Molecular Libraries Small Molecule Repository (MLSMR). The HTS assay detects polarization at 665 nm emitted by the Alexa Fluor 647 dye. This validation assay measures polarization of fluorescein emission at 521 nm
NIH Chemical Genomics Center [NCGC]
NIH Molecular Libraries Probe Centers Network [MLPCN]
Assay Submitter (PI): Alexander Arnold, University of Wilwaukee
Four microliter of either 1.5 uM VDR-LBD, 5 uM LG19078, and 5 nM SRC2-3 Fluorescein (all final concentrations) in columns 1, 2, and 5 to 48 or 5 nM SRC2-3 Fluorescein in columns 3 and 4 are dispensed into black medium-binding solid bottom Greiner plates. Both solutions are kept at 4 deg C and protected from light and dispensed using a Kalypsys dispenser. Then 23 nl of compounds and controls are added with Kalypsys pintool. […] Plate is centrifuged at 1000 RPM for 15 seconds to remove any residual bubbles. The plate is then incubate at ambient room temperature for 2 hours. It is then read on the Envision for a fluorescent polarization read-out (Ex 495 nm/Em 520 nm)
Potency is the fitted concentration of half-maximal effect.

Sequence of Vitamin D3 receptor (Homo sapiens) (P11473 whole entry, looked up): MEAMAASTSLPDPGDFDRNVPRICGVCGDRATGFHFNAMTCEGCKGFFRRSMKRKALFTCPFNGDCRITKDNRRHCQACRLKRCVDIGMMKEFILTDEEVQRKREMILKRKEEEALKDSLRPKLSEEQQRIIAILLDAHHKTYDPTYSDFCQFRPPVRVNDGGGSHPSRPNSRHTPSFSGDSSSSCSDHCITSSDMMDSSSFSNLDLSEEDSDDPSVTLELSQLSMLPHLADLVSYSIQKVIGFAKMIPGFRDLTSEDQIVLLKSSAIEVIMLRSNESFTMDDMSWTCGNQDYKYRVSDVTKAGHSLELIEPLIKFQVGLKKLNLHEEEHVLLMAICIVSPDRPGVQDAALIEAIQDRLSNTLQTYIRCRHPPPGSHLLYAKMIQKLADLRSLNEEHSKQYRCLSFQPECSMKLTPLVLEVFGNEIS

Potency, active:
O=C(Nc1nc(-c2ccncc2)cs1)C1COc2ccccc2O1 (stereo not given) 3.16 µM, CCCCS(=O)(=O)c1oc(-c2cccs2)nc1S(=O)(=O)c1ccccc1 3.16 µM, O=C1C=C(c2ccc(Cl)cc2)C(=O)N1Nc1ccccc1 1.78 µM, CCOc1ccc(N(Cc2ccccc2)C(=O)c2nc(S(C)(=O)=O)ncc2Cl)cc1 3.55 µM, CC(=O)N1CC[n+]2c(-c3ccc([N+](=O)[O-])cc3)csc21 3.98 µM, Cc1cc(C)nc(S/C=C/C(=O)c2ccccc2)n1 3.55 µM, Cc1cccc(Oc2c([N+](=O)[O-])c(=O)n(C)c3ccccc23)c1 20 µM, CC1CCN(C(=S)c2ccc(-c3ccc(Cl)cc3Cl)o2)CC1 25.1 µM, COc1ccc(OCc2nnc3n2N=C(c2ccccc2)C(CC(=O)O)S3)cc1 (stereo not given) 1.12 µM, O=C(/C=C/c1ccc(Cl)c([N+](=O)[O-])c1)c1cccnc1 2.51 µM, Cc1ccc(-c2nc3ccccn3c2Nc2c(C)cccc2C)o1 28.2 µM, COC(=O)c1sc(-c2ccc(C(C)(C)C)cc2)cc1NC(=O)/C=C/C(=O)O 14.1 µM, Cc1ccc(O)c(NC(=O)CCS(=O)(=O)c2nc(-c3ccc4c(c3)OCO4)cc(C(F)(F)F)n2)c1 6.31 µM, C[C@@H](NC(=O)OC(C)(C)C)c1nnc(S(=O)(=O)Cc2ccccc2)o1 17.8 µM, CC(=O)N(C1=C(Cl)C(=O)c2ccccc2C1=O)c1ccc(C(=O)O)cc1 2.82 µM, CCOC(=O)c1sc(=S)n2c1[nH]c(=O)c1ccc(C(=O)OC)cc12 6.31 µM, O=C(Nc1ccccc1)c1nnsc1S(=O)(=O)c1ccc(Cl)cc1 7.08 µM, O=C(/C=C/c1ccccc1)c1ccccc1O 14.1 µM, O=c1[nH]c(/C=C\c2cccc(C(F)(F)F)c2)nc(O)c1[N+](=O)[O-] 10 µM, c1ccc2c(C[n+]3csc4ccccc43)cccc2c1 7.08 µM
